In PubChem BioAssay:
Activity calls are given as the source filed them.

Columns and labels:
[1] = test system: Plasmodium falciparum Sir2 (PF13_0152, Sir2A); test: pfSir2 binders on small-molecule microarrays, primary screen, biochemical, small-molecule microarray, 635 nm fluorescence (AID 1098); details: small-molecule microarray binding, fluorescence 635 nm; higher = more signal;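 also: score merges spot fluorescence intensity with its signal-to-noise ratio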
[2] = small-molecule microarray binders of probe aDKK1, primary screen, biochemical, biotinylated probe, 635/667 nm fluorescence (AID 1099); details: higher = more signal;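 also: score merges 667nm spot fluorescence with signal to noise across triplicate slides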
[3] = small-molecule microarray binders of probe aCHRDL2, primary screen, biochemical, biotinylated probe, 635/667 nm fluorescence (AID 1100); details: higher = more signal
[4] = splicing luciferase reporter signal modulators, primary screen, spliceosome inhibition project, cell-based, HEK293, splice +/- reporter (AID 1101); details: luminescence, 24 h, higher = more signal, called active from +8 up or from −8 down;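 also: HEK293 cells carrying a splicing-competent luciferase reporter gene; test concentration not given here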
[5] = target: Fibroblast growth factor 10 (Homo sapiens) (UniProt O15520); test: FGF10 binders on small-molecule microarrays, primary screen, biochemical, small-molecule microarray, 635 nm fluorescence (AID 1102); details: FGF10 binding, fluorescence 635 nm, higher = more signal
Fibroblast growth factor 10 (Homo sapiens), sequence (O15520 whole entry, looked up): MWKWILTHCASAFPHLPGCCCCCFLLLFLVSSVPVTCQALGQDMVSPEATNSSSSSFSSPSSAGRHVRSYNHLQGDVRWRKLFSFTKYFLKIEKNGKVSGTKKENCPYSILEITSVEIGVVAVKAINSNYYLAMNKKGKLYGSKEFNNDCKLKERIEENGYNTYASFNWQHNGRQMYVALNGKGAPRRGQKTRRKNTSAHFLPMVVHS

[6] = test system: glycogen synthase kinase-3 (GSK3A per assay name; protocol says GSK3B); test: GSK3 binders on small-molecule microarrays, primary screen, biochemical, small-molecule microarray, 635 nm fluorescence, GSK3A (AID 1103); details: small-molecule microarray binding, fluorescence 635 nm; higher = more signal; also: the record names both GSK3A and GSK3B
[7] = target: Epidermal growth factor receptor (Homo sapiens) (UniProt P00533); test: EGFR binders on small-molecule microarrays, primary screen, biochemical, small-molecule microarray, 635 nm fluorescence (AID 1104); details: EGFR binding, higher = more signal;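 also: score merges 667 nm emission intensity with spot signal to noise over triplicate slides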
Epidermal growth factor receptor (Homo sapiens), sequence (P00533 whole entry, looked up): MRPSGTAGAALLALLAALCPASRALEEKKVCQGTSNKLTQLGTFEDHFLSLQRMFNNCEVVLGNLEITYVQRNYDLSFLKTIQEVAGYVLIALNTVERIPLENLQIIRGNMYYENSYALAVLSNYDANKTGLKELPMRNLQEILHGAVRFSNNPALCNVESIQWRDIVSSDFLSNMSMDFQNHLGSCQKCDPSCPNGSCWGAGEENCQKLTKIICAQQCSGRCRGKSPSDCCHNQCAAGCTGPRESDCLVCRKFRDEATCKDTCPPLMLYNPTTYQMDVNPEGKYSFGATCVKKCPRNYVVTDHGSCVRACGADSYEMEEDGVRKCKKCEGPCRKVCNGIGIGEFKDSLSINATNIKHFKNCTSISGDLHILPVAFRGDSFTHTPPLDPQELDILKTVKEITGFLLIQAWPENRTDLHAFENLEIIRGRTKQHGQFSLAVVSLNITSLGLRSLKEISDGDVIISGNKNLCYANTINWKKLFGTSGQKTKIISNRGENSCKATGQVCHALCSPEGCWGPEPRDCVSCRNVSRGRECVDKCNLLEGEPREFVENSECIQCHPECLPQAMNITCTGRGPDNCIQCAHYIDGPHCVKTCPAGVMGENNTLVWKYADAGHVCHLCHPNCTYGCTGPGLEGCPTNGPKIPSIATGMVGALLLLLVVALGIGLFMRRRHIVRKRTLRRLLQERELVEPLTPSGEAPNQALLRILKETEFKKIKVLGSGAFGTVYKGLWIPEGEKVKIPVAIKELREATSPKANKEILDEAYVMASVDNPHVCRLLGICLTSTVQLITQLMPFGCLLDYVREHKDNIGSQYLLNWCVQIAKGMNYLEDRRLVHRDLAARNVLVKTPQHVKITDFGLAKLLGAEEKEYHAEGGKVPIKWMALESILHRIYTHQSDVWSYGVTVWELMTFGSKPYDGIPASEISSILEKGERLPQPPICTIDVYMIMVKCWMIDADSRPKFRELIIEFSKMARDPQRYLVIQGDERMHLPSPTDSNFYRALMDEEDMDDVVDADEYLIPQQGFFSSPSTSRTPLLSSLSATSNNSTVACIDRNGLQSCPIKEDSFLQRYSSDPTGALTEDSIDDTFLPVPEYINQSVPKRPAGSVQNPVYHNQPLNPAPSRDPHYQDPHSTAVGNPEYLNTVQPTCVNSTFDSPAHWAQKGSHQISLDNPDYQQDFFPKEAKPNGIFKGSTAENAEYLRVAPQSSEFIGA

[8] = target: Follistatin-related protein 3 (Homo sapiens) (UniProt O95633); test: FSTL3 binders on small-molecule microarrays, primary screen, biochemical, small-molecule microarray, 635 nm fluorescence (AID 1105); details: FSTL3 binding, higher = more signal;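 also: score merges emission near 667 nm and signal to noise per printed spot across three slides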
Follistatin-related protein 3 (Homo sapiens), sequence (O95633 whole entry, looked up): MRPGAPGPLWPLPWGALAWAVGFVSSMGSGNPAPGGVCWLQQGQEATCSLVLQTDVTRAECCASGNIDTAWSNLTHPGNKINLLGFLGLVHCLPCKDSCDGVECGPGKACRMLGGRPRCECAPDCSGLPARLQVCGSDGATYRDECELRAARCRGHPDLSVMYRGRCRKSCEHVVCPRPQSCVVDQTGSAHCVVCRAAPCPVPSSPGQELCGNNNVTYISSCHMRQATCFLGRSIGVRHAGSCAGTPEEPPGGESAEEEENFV

[9] = target: Dickkopf-related protein 1 (Homo sapiens) (UniProt O94907); test: DKK1 binders on small-molecule microarrays, primary screen, biochemical, small-molecule microarray, 635 nm fluorescence scan (AID 1106); details: DKK1 binding, higher = more signal;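 also: score merges emission near 667 nm with signal to noise over three replicate slides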
Dickkopf-related protein 1 (Homo sapiens), sequence (O94907 whole entry, looked up): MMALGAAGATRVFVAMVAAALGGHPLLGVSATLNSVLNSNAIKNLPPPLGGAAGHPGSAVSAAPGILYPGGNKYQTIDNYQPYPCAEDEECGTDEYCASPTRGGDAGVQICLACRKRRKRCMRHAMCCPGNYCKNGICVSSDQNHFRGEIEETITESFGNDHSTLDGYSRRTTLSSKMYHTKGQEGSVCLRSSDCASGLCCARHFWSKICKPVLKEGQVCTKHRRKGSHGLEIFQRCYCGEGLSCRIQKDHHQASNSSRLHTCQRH

[10] = test system: Inhibin beta A chain (activin A); test: INHBA (activin A) binders on microarrays, primary screen, biochemical, small-molecule microarray, 635 nm fluorescence scan (AID 1107); details: small-molecule microarray binding, higher = more signal;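 also: mouse activin A protein probed at 4.33 µg/mL on printed slides; score merges bound-protein fluorescence near 667 nm with spot signal-to-noise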
[11] = test system: Human papillomavirus type 1a protein E7 (residues 44-93); test: HPV1a E7 fragment binders on microarrays, primary screen, biochemical, small-molecule microarray, residues 44-93, 635 nm fluorescence (AID 1108); details: small-molecule microarray binding, fluorescence 635 nm; higher = more signal;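 also: E7 fragment applied at 1 µg/mL in TBST for 1 h at 4 C; score combines spot fluorescence with its signal to noise ratio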
[12] = modulators of HCV replicon luciferase signal, primary screen, HCV replication inhibitor project, Huh7 cells, luciferase reporter (AID 1109); details: 48 h, higher = more signal;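 also: huh7 hepatoma cells harbouring a luciferase neomycin HCV replicon reporter; luciferase luminescence as measure of HCV replicon replication; test concentration not given here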
[13] = target: Left-right determination factor 2 (Homo sapiens) (UniProt O00292); test: LEFTY2 binders on small-molecule microarrays, primary screen, biochemical, small-molecule microarray, 635 nm fluorescence scan (AID 1110); details: LEFTY2 binding, higher = more signal
Left-right determination factor 2 (Homo sapiens), sequence (O00292 whole entry, looked up): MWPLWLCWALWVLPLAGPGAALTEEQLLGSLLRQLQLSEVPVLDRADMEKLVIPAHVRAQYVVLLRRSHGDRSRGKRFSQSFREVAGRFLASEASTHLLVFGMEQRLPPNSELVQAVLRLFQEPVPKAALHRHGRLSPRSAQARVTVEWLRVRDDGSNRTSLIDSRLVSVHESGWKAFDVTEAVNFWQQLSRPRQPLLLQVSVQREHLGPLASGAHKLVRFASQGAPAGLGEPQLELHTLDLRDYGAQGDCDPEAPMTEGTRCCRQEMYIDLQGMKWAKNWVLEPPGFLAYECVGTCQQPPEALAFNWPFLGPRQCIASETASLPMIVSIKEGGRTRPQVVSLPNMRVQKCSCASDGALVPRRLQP

[14] = target: Calmodulin-1 (Homo sapiens) (UniProt P0DP23); test: CALM1 binders on microarrays, EGTA buffer, profiling panel, biochemical, small-molecule microarray, Cy5-labelled CALM1 (AID 1111); details: Cy5-CALM1 binding fluorescence, higher = more signal;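 also: labelled calmodulin applied in Tris saline Tween buffer holding calcium plus EGTA and DTT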
[15] = target: Calmodulin-1 (Homo sapiens) (UniProt P0DP23); test: calcium-bound CALM1 binders on microarrays, profiling panel, artefact control for SMM control-protein annotation, biochemical, small-molecule microarray, Cy5-labelled CALM1, plus calcium (AID 1112); details: Cy5-CALM1 binding fluorescence, higher = more signal;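 also: score merges spot fluorescence with signal to noise from triplicate slides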
[16] = small-molecule microarray binders of probe aWnt5a, primary screen, biochemical, biotinylated probe, 635/667 nm fluorescence (AID 1113); details: higher = more signal;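 also: score merges 667 nm fluorescence intensity with signal-to-noise per printed feature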
[17] = small-molecule microarray binders of probe aShh, primary screen, biochemical, biotinylated probe, 635/667 nm fluorescence (AID 1114); details: higher = more signal;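 also: probe is biotin-labelled aShh protein from a stem cell growth factor screen; measures binding of labelled protein to compounds printed on the slide; score merges feature fluorescence at 667 nm with signal-to-noise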
[18] = small-molecule microarray binders of probe aNog, primary screen, biochemical, biotinylated probe, 635/667 nm fluorescence (AID 1115); details: higher = more signal;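 also: probe is biotinylated aNog protein used at 0.15 µg/mL for 1 h at 4 C; z-score combines 667 nm fluorescence of each spot with its signal to noise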
[19] = target: Torsin-1A-interacting protein 1 (Homo sapiens) (UniProt Q5JTV8); test: LAP1 binders from COS7 cell lysate, primary screen, small-molecule microarray, 635/667 nm fluorescence (AID 1116); details: COS7-hLAP1 lysate binding, 635 nm fluorescence, higher = more signal
Torsin-1A-interacting protein 1 (Homo sapiens), sequence (Q5JTV8 whole entry, looked up): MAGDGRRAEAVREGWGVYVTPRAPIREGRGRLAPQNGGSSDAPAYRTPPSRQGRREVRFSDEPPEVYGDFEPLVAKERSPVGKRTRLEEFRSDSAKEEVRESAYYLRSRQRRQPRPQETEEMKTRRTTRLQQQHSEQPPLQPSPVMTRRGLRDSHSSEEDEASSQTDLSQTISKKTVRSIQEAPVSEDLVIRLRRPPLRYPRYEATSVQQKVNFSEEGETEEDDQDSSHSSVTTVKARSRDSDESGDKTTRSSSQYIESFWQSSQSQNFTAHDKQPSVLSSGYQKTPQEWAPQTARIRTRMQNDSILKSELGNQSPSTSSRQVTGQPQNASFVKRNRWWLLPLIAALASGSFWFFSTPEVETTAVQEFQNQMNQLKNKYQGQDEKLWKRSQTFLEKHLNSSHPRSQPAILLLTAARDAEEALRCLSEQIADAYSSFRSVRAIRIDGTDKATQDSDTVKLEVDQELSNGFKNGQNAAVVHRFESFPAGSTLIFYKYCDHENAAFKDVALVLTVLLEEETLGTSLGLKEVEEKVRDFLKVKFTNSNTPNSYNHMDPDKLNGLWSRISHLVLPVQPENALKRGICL

[20] = target: Alpha-bungarotoxin (Bungarus multicinctus) (UniProt P60615); test: alpha-bungarotoxin binders on microarray, profiling panel, artefact control for SMM control protein annotation, biochemical, small-molecule microarray, Alexa647 label, 635/667 nm fluorescence (AID 1117); details: alpha-BTX-A647 binding fluorescence, higher = more signal
Alpha-bungarotoxin (Bungarus multicinctus), sequence (P60615 whole entry, looked up): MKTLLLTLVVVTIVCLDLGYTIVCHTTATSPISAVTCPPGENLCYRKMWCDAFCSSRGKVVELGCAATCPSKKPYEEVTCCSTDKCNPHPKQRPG

Compound | composite z-score [1] | composite z-score [2] | composite z-score [3] | z-score [4] | composite z-score [5] | composite z-score [6] | composite z-score [7] | composite z-score [8] | composite z-score [9] | composite z-score [10] | composite z-score [11] | z-score [12] | composite z-score [13] | composite z-score [14] | composite z-score [15] | composite z-score [16] | composite z-score [17] | composite z-score [18] | composite z-score [19] | composite z-score [20]
CC(C)C(O)C1C=CC2C(=O)N(c3ccccc3)C(=O)C2N1Nc1ccc(C#N)cc1 (stereo not given) | 1.08 | 1.27 | 1.26 | 0.251 (inactive) | 1.17 | 0.681 | 0.0839 | 1.22 | -0.512 | 0.942 | 0.931 | 0.993 | 1.11 | 0.875 | 0.717 | -0.0522 | -0.452 | 0.843 | 0.892 | 1.36
CC(=O)C1=CCC(c2ccccc2)N(S(=O)(=O)c2ccc(C)cc2)C1 (stereo not given) | 1.4 | 0.196 | 0.469 | 0.0149 (inactive) | 0.586 | 0.258 | 0.255 | 1.01 | 0.0538 | 1.12 | 1.41 | -0.975 | 0.034 | -0.105 | -0.163 | -0.0758 | 0.156 | 0.471 | 1.28 | 0.19
Cc1cc(C)c(C(O)C2C=CC3C(=O)N(c4ccccc4)C(=O)C3N2Nc2ccc(C#N)cc2)c(C)c1 (stereo not given) | 0.586 | 1.05 | 1.24 | 0.757 (inactive) | 1.27 | 1.22 | 0.283 | 1.22 | -0.0911 | 0.7 | 0.486 | -0.111 | 0.219 | 2.56 | 1.17 | 0.0894 | -0.0793 | 1.97 | 0.922 | 1.79
CN1C(=O)C2C(C1=O)C1C=C(CCCO)C2C(c2cccs2)N1C (stereo not given) | 1.78 | -0.722 | -0.681 | -0.0035 (inactive) | 0.248 | -0.76 | -0.106 | -0.473 | -0.559 | 0.561 | 0.0537 | -0.999 | -0.676 | 0.203 | 0.451 | -0.0462 | 0.469 | -0.395 | -0.646 | -0.513
CC(C)C(=C=CC[C@H](O)c1ccccc1OCCO)C[C@H](O)c1ccccn1 | 1.62 | 0.0012 | -0.203 | -0.705 (inactive) | 0.764 | 0.559 | -0.536 | -0.0639 | -0.0832 | 0.407 | 0.143 | -0.493 | 0.64 | -0.227 | -0.253 | -0.0607 | -0.2 | 0.381 | 0.94 | 1.38
O=c1cccc(C=Cc2ccccc2)o1 | -1.32 | 0.121 | 0.756 | -0.121 (inactive) | -0.629 | 0.0144 | -1.16 | -0.657 | -1.36 | 0.758 | -0.64 | -0.854 | -1.31 | -0.471 | -0.274 | -0.145 | 0.147 | -0.411 | -0.363 | -0.374
COCCOC(=O)N1C(=O)[C@@]2(c3cc(C#CC4(O)CCCCCC4)ccc31)[C@H](C(=O)N1CCCCCCC1)[C@H]1C(=O)O[C@H](c3ccccc3)[C@H](c3ccccc3)N1[C@@H]2c1ccccc1OCCO | 1.6 | 1.56 | 1.44 | 0.0811 (inactive) | 0.933 | 1.32 | 0.75 | 1.46 | 1.18 | 1.63 | 1.42 | -1.61 | 0.487 | 1.79 | 1.22 | 0.265 | 0.906 | 2.36 | 1.62 | 1.49
C=CCC(OC(C)=O)[C@@H]1[C@@H](N(Cc2cccc3ccccc23)C(=O)c2cccc3ccccc23)c2cc(OCCCO)ccc2N1C(=O)c1ccc2ccccc2n1 (stereo not given in full) | -0.0758 | -0.095 | 0.181 | -0.202 (inactive) | 0.635 | 0.0702 | -0.0538 | 0.256 | -0.501 | 1.45 | -0.316 | 1.21 | 0.146 | -0.301 | 0.117 | -0.208 | -0.138 | 0.151 | -0.117 | -0.198
COc1ccc(C#Cc2ccc3c(c2)[C@]2(C(=O)N3)[C@H](c3ccc(O)cc3)N3[C@H](c4ccccc4)[C@H](c4ccccc4)OC(=O)[C@H]3[C@@H]2C(=O)N2CCCCCCC2)cc1 | 1.39 | 2.69 | 1.52 | -0.844 (inactive) | 1.22 | 1.33 | 1.18 | 1.61 | 1.61 | 1.78 | 1.33 | -1.01 | 1.07 | 2.7 | 1.41 | 0.754 | 2.15 | 2.75 | 4.61 | 1.83
C=CCOC(=O)[C@H]1[C@@H]2C(=O)O[C@@H](c3ccccc3)[C@@H](c3ccccc3)N2[C@@H](c2ccc(OCCOC(=O)[C@@H]3C[C@@H]4C(=O)N5CCC[C@H]5C(=O)N4[C@@H]3c3ccc(O)cc3)cc2)[C@]12C(=O)Nc1ccccc12 | 1.53 | -0.294 | 0.0807 | 0.109 (inactive) | 0.629 | 1.28 | 0.586 | 1.21 | 1.45 | -0.23 | 1.4 | -1.81 | 0.677 | 0.823 | 0.0257 | -0.1 | 0.0121 | -0.467 | 0.808 | 1.18
